An excerpt weighted towards active compounds, which were near 2.2% of everything screened.
MITF TRPM1 inh: reduces MITF-dependent TRPM1 promoter luciferase signal | 330,000 tested, 0.83% active | inhibition, % at 12.5 µM | AID 488899 | SK-MEL-5 TRPM1 promoter luciferase, 24 h;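 active = mean inhibition across replicates of 60% or more, whatever share of single replicates reaches that level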
Shn3 inh set2: reduces Shn3 3'UTR luciferase signal in osteoblasts; Clone20 osteoblast Shn3 3'UTR firefly luciferase, 24 h; inhibition, % at 12.5 µM; 360,000 tested, 0.52% active; AID 588674;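 active = mean inhibition of at least 75% with every replicate also reaching 75%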;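 note: 0% = median of neutral control wells and 100% = pilot-screen positive control compound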
PAX8 reporter: PAX8 transcriptional activity inhibition. RMG-I TPO-luciferase reporter, SteadyGlo, 24 h. inhibition, % at 12.6 µM. 360,000 tested, 1.2% active;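 active = mean replicate inhibition at least 60% with every replicate also reaching 60%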;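 note: luciferase light reporting Pax8 driven TPO promoter activity; plate controls were median of neutral control wells for no effect and mitoxantrone controls for full effect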
LGR2 inh: blocks bursicon-induced cAMP signaling via Drosophila LGR2; AID 720647; 380,000 tested, 0.35% active; HEK293 LGR2, CRE-luciferase, bursicon-stimulated, 4 h; inhibition, % at 9.99 µM;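 active = drop in luminescence signal, shown as inhibition above about 50% in the replicate tests, limit read from the data, passing the limit was not always enough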;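 note: agonist challenge used bursicon conditioned medium at about half maximal strength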
EWS-Fli block: blocks EWS/Fli oncoprotein-driven transcription. A673 NR0B1-luciferase reporter, viability-normalised. inhibition, % at 12.6 µM. 350,000 tested, 0.67% active. AID 651661;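 active = mean inhibition of at least 50% after viability correction, with every replicate also passing that limit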;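 note: firefly luciferase signal divided by Alamar Blue viability fluorescence both relative to DMSO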
LMP1 NFkB inh: Epstein-Barr LMP1 NF-kappaB reporter inhibition. inhibition, % at 12.5 µM. AID 504558. LMP1-induced NF-kappaB luciferase reporter cells, luminescence. 350,000 tested, 0.69% active; in the data active = inhibition above about 41%;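 note: 0% = neutral control wells and 100% = reference inhibitor control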
* = called active by the depositor; ? = inconclusive; / = not tested or not shown; ! = not confirmed by another sample.

SMILES	MITF TRPM1 inh	Shn3 inh set2	PAX8 reporter	LGR2 inh	EWS-Fli block	LMP1 NFkB inh
CN(C)c1ccc(-n2cccc2/C=C/[N+](=O)[O-])cc1	66.2*	-21.6	71.5*	/	19.7	-2.4
N#Cc1nc(NCC(F)F)nc(Nc2cc(F)cc(F)c2)n1	74.6*	57.6	98.0*	27.0	-11.2	-5.4
COc1cccc(-c2cnc3c(NC=O)cc(-c4ccc(OC)cc4OC)cn23)c1	/	20.6	99.0*	-28.1	31.9	/
O=C(CSc1ccc(-c2ccco2)nn1)NCc1ccc(Cl)cc1	-5.3	-6.5	-7.0	32.5	4.4	-9.6
C[C@H]1CCCCO[C@H](CN(C)C(=O)Cc2ccccc2)[C@@H](C)CN([C@@H](C)CO)C(=O)c2cc(N(C)C)ccc2O1	/	/	8.9	-10.7	2.5	/
COc1cccc(S(=O)(=O)N2CC[C@@H]3[C@H](CO)Nc4ccc(C5=CCCCC5)cc4[C@@H]32)c1	/	/	91.1*	0.1	-0.9	/
C[C@@H]1CN([C@@H](C)CO)C(=O)Cc2cc(NC(=O)Nc3ccc4c(c3)OCO4)ccc2O[C@H]1CN(C)Cc1ccc(-c2ccccc2)cc1	/	/	31.6	2.1	3.7	/
C=CCOC(=O)[C@@H]1[C@H]2C(=O)O[C@H](c3ccccc3)[C@H](c3ccccc3)N2[C@H](c2ccc(OCCOC(=O)[C@H]3C[C@H]4C(=O)N5CCC[C@H]5C(=O)N4[C@H]3c3ccc(O)cc3)cc2)[C@@]12C(=O)Nc1ccccc12	/	/	/	/	0.6	/
C[C@@H]1CN([C@@H](C)CO)C(=O)c2cccc(NC(=O)c3ccncc3)c2O[C@H]1CN(C)Cc1ccc(Cl)c(Cl)c1	/	/	14.3	/	2.2	/
Cn1cnc([N+](=O)[O-])c1S(=O)(=O)c1cccc(Cl)c1	18.2	-13.2	83.1*	2.2	23.1	-2.1
C[C@H](CO)N1C[C@H](C)[C@@H](CN(C)Cc2cccnc2)Oc2ncc(C#CC3(O)CCCC3)cc2C1=O	/	/	/	-2.0	-2.9	/
COc1ccccc1-c1cnc2c(c1)C(=O)N([C@H](C)CO)C[C@H](C)[C@H](CN(C)CC1CC1)O2	/	/	/	9.0	-9.6	/
C[C@H]1CN([C@@H](C)CO)S(=O)(=O)c2ccc(C#CC3CC3)cc2O[C@@H]1CN(C)C	/	/	/	-8.7	7.0	/
COc1ccc(S(=O)(=O)Nc2ccc3c(c2)C(=O)N([C@@H](C)CO)C[C@H](C)[C@@H](CN(C)S(=O)(=O)c2ccc(Cl)cc2)OCCCC[C@@H](C)O3)cc1	/	/	67.5*	15.4	-5.8	/
C[C@@H]1CN([C@H](C)CO)C(=O)c2cc(NS(=O)(=O)c3ccccc3)ccc2O[C@@H](C)CCCCO[C@@H]1CN(C)Cc1ccc(Cl)c(Cl)c1	/	/	101.7*!	23.5	15.8	/
CCSC1=N/C(=C\c2cccnc2)C(=O)N1c1ccccc1	4.4	2.8	-4.6	13.3	/	-7.3
O=[N+]([O-])c1ccc(/C=N/NC(=S)Nc2ccc(Cl)cc2Cl)s1	40.4	3.9	92.1*	-7.4	10.5	15.1
COc1cccc(C#Cc2ccc([C@H]3[C@@H](CO)N(C(=O)C4CCCCC4)[C@H]3C#N)cc2)c1	/	/	78.3*	-7.5	15.6	/
C=CCn1c(SCc2cc(C(C)=O)ccc2OCC)nc2ccccc2c1=O	15.2	27.9	30.2	/	53.9*	18.2
COc1cccc(CN2CCCCN3[C@H](CO)[C@@H](c4ccc(C#Cc5cccnc5)cc4)[C@H]3C2)c1	/	/	21.1	-7.7	68.9*	/
Cc1ccc(-c2ccc([C@@H]3[C@@H](CO)N4CCCCN(C(=O)c5ccc(F)cc5)C[C@H]34)cc2)cc1	/	/	3.3	-8.0	1.2	/
CCOc1ccc(OCCC(=O)N(CCC2=CCCCC2)c2c(N)n(Cc3ccccc3)c(=O)[nH]c2=O)cc1	8.4	24.3	-0.6	-14.9	6.0	0.9
CCCNC(=O)C[C@@H]1CC[C@H]2[C@@H](COc3ccc(NC(=O)Cc4ccccc4)cc3C(=O)N2C)O1	/	/	0.0	1.3	-10.5	/
CCOc1ccc2nc(C)cc(Nc3cccc([N+](=O)[O-])c3)c2c1	83.5*	8.4	-3.0	/	72.0*	-33.8
O=C(NN=Cc1c(O)ccc2ccccc12)c1ccc2c(c1)OCO2	?	88.8*	12.0	-15.6	21.4	74.2*
SMILES	MITF TRPM1 inh	Shn3 inh set2	PAX8 reporter	LGR2 inh	EWS-Fli block	LMP1 NFkB inh
O=C(NCc1ccccc1)C1Cc2c(-c3ccc4c(c3)OCO4)ccnc2O1 (stereo unspecified)	/	1.5	67.6*	-18.7	60.0*	/
COc1ccc2c3c([nH]c2c1)[C@H](CO)N(Cc1cccc(F)c1)CC31CN(CC2CC2)C1	/	/	6.1	-21.3	5.5	/
Cc1ccc(S(=O)(=O)Nc2cccc3c2O[C@@H](CN(C)C(=O)NC2CCCCC2)[C@H](C)CN([C@H](C)CO)C3=O)cc1	/	/	-21.5	-6.6	-10.6	/
C[C@@H]1CN([C@@H](C)CO)C(=O)Cc2cc(NC(=O)Nc3ccc(F)cc3)ccc2O[C@H]1CN(C)Cc1ccc(C(F)(F)F)cc1	/	/	/	23.8	54.0*	/
CN(C)CCCNC(=O)[C@@H]1[C@@H](CO)[C@@H]2Cn3c(ccc(-c4ccncc4)c3=O)[C@H]1N2C(=O)C1CC1	/	/	-3.9	-7.1	0.8	/
COc1ccc(S(=O)(=O)N(C)C[C@@H]2OCCCC[C@H](C)Oc3ccc(NS(=O)(=O)c4ccc(Cl)cc4)cc3C(=O)N([C@H](C)CO)C[C@@H]2C)cc1	/	/	78.8*	39.0	17.0	/
CCCC(CCC)C(=O)O	-11.1	74.1	7.6	14.3	-7.9	58.0*!
C[C@@H]1CCCCO[C@H](CN(C)Cc2ccc(C(F)(F)F)cc2)[C@@H](C)CN([C@H](C)CO)C(=O)c2cc(NC(=O)Nc3ccc(F)cc3)ccc2O1	/	/	-0.7	-0.7	7.4	/
Cc1noc(C)c1NC(=O)N(C)C[C@H]1Oc2c(NC(=O)CCCCCC(=O)Nc3ccccc3N)cccc2C(=O)N([C@@H](C)CO)C[C@H]1C	/	/	-11.2	-16.5	-0.1	/
COc1ccc(S(=O)(=O)Nc2ccc3c(c2)C(=O)N([C@@H](C)CO)C[C@@H](C)[C@@H](CN(C)S(=O)(=O)c2ccc(Cl)cc2)OCCCC[C@H](C)O3)cc1	/	/	-29.2	5.7	-2.4	/
CCO[C@@H]1OC(C(=O)N2CCN(Cc3ccc4c(c3)OCO4)CC2)=C[C@H](C(C)(C)C)[C@H]1CCCO	/	/	-14.0	/	-0.4	/
COc1ccccc1NC(=O)N1CCCCN2[C@H](C1)[C@@H](c1ccc(-c3ccccc3)cc1)[C@@H]2CO	/	/	-22.7	/	-4.4	/
O=C(NC[C@@H]1CC[C@H]2[C@H](CN2S(=O)(=O)c2ccccc2)O1)NC1CCCCC1	/	/	/	/	1.5	/
CCOC(=O)c1c(-c2ccc(F)cc2)csc1NC(=O)CN1C(=O)NC2(CCCCC2C)C1=O (stereo unspecified)	-18.4	34.1	98.7*	1.7	21.9	-11.7
Cc1ccc(C)c(NC(=O)COC(=O)c2cccc3c2C(=O)c2ccccc2C3=O)c1	23.3	28.3	63.8*	2.5	2.1	16.5

From PubChem BioAssay
